Legend:
Conditions in all cases: concentration: 1 μM, replicates: in singlicate; n = 1
STK36 = test system: STK36
STK39 = test system: STK39
SYK = test system: SYK
SgK110 = test system: SgK110
TAK1 = test system: T1, TAK1
T1 construct: gene MAP3K7

TAOK1 = test system: TAOK1
TAOK2 = test system: TAOK2
TAOK3 = test system: TAOK3
TBK1 = test system: TBK1
TEC = test system: TEC
TESK1 = test system: TESK1
TGFBR1 = test system: TGFBR1
TGFBR2 = test system: TGFBR2
TIE1 = test system: TIE1
TIE2 = test system: T2, TIE2
T2 construct: gene TEK

TLK1 = test system: TLK1
TLK2 = test system: TLK2
TNIK = test system: TNIK
TNK1 = test system: TNK1
TNK2 = test system: TNK2
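Also: KINOMEscan kinase panel screen.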

In the case of `CN(C)CCNS(=O)(=O)c1ccc(-c2ccnc3[nH]ccc23)cc1` [GSK977620], the “%Inh” value (STK36) was 0%, the “%Inh” value (STK39) was 5% and the “%Inh” value (SYK) was 31%. For the same compound, the “%Inh” value (SgK110) was 0%, the “%Inh” value (TAK1) was 1% and the “%Inh” value (TAOK1) was 3%. For the same compound, the “%Inh” value (TAOK2) was 0%, the “%Inh” value (TAOK3) was 0% and the “%Inh” value (TBK1) was 0%. The “%Inh” value (TEC) was 0%, the “%Inh” value (TESK1) was 74% and the “%Inh” value (TGFBR1) was 0%. The “%Inh” value (TGFBR2) was 0%, the “%Inh” value (TIE1) was 32% and the “%Inh” value (TIE2) was 0%. For the same compound, the “%Inh” value (TLK1) was 7%, the “%Inh” value (TLK2) was 7% and the “%Inh” value (TNIK) was 0%. For the same compound, the “%Inh” value (TNK1) was 0% and the “%Inh” value (TNK2) was 7%.
`O=C(Nc1n[nH]c2nc(-c3cccc(O)c3)ccc12)C1CC1` [SB-711805] was tested, and the “%Inh” value (STK36) was 14%, the “%Inh” value (STK39) was 4% and the “%Inh” value (SYK) was 40%. The “%Inh” value (SgK110) was 0%, the “%Inh” value (TAK1) was 15% and the “%Inh” value (TAOK1) was 88%. The “%Inh” value (TAOK2) was 12%, the “%Inh” value (TAOK3) was 34% and the “%Inh” value (TBK1) was 23%. The “%Inh” value (TEC) was 0%, the “%Inh” value (TESK1) was 0% and the “%Inh” value (TGFBR1) was 4%. For the same compound, the “%Inh” value (TGFBR2) was 87%, the “%Inh” value (TIE1) was 0% and the “%Inh” value (TIE2) was 21%. The “%Inh” value (TLK1) was 9%, the “%Inh” value (TLK2) was 100% and the “%Inh” value (TNIK) was 65%. For the same compound, the “%Inh” value (TNK1) was 4% and the “%Inh” value (TNK2) was 0%.
In the case of `Cc1ccc(-c2ccc3occ(-c4ccc(S(C)=O)cc4)c3c2)nn1` (centres unmarked), the “%Inh” value (STK36) was 0%, the “%Inh” value (STK39) was 0% and the “%Inh” value (SYK) was 5%. For the same compound, the “%Inh” value (SgK110) was 0%, the “%Inh” value (TAK1) was 0% and the “%Inh” value (TAOK1) was 0%. The “%Inh” value (TAOK2) was 0%, the “%Inh” value (TAOK3) was 0% and the “%Inh” value (TBK1) was 47%. For the same compound, the “%Inh” value (TEC) was 0%, the “%Inh” value (TESK1) was 0% and the “%Inh” value (TGFBR1) was 0%. The “%Inh” value (TGFBR2) was 18%, the “%Inh” value (TIE1) was 0% and the “%Inh” value (TIE2) was 15%. For the same compound, the “%Inh” value (TLK1) was 0%, the “%Inh” value (TLK2) was 38% and the “%Inh” value (TNIK) was 0%. The “%Inh” value (TNK1) was 0% and the “%Inh” value (TNK2) was 0%.
In the case of `Cn1cc(-c2ccc3c(c2)CCN3C(=O)Cc2cc(F)cc(C(F)(F)F)c2)c2c(N)ncnc21` [GSK2635225], the “%Inh” value (STK36) was 19%, the “%Inh” value (STK39) was 0% and the “%Inh” value (SYK) was 27%. The “%Inh” value (SgK110) was 0%, the “%Inh” value (TAK1) was 39% and the “%Inh” value (TAOK1) was 0%. For the same compound, the “%Inh” value (TAOK2) was 0%, the “%Inh” value (TAOK3) was 0% and the “%Inh” value (TBK1) was 21%. The “%Inh” value (TEC) was 0%, the “%Inh” value (TESK1) was 26% and the “%Inh” value (TGFBR1) was 0%. For the same compound, the “%Inh” value (TGFBR2) was 0%, the “%Inh” value (TIE1) was 87% and the “%Inh” value (TIE2) was 52%. The “%Inh” value (TLK1) was 17%, the “%Inh” value (TLK2) was 5% and the “%Inh” value (TNIK) was 20%. For the same compound, the “%Inh” value (TNK1) was 10% and the “%Inh” value (TNK2) was 2%.
With `COc1cc(Nc2nccc(N3CCC(NC(=O)Nc4ccc5c(c4)OCO5)C3)n2)cc(OC)c1OC` (centres unmarked) [GSK1379766] the “%Inh” value (STK36) was 0%, the “%Inh” value (STK39) was 9% and the “%Inh” value (SYK) was 39%. The “%Inh” value (SgK110) was 0%, the “%Inh” value (TAK1) was 0% and the “%Inh” value (TAOK1) was 0%. For the same compound, the “%Inh” value (TAOK2) was 0%, the “%Inh” value (TAOK3) was 0% and the “%Inh” value (TBK1) was 33%. For the same compound, the “%Inh” value (TEC) was 6%, the “%Inh” value (TESK1) was 22% and the “%Inh” value (TGFBR1) was 22%. The “%Inh” value (TGFBR2) was 0%, the “%Inh” value (TIE1) was 42% and the “%Inh” value (TIE2) was 0%. For the same compound, the “%Inh” value (TLK1) was 0%, the “%Inh” value (TLK2) was 0% and the “%Inh” value (TNIK) was 0%. For the same compound, the “%Inh” value (TNK1) was 20% and the “%Inh” value (TNK2) was 9%.
With `CNc1nccc(-c2ccc3c(N)n[nH]c3c2)n1` [GSK2206003] the “%Inh” value (STK36) was 0%, the “%Inh” value (STK39) was 0% and the “%Inh” value (SYK) was 23%. The “%Inh” value (SgK110) was 0%, the “%Inh” value (TAK1) was 37% and the “%Inh” value (TAOK1) was 64%. For the same compound, the “%Inh” value (TAOK2) was 0%, the “%Inh” value (TAOK3) was 0% and the “%Inh” value (TBK1) was 22%. For the same compound, the “%Inh” value (TEC) was 5%, the “%Inh” value (TESK1) was 31% and the “%Inh” value (TGFBR1) was 25%. The “%Inh” value (TGFBR2) was 9%, the “%Inh” value (TIE1) was 15% and the “%Inh” value (TIE2) was 0%. For the same compound, the “%Inh” value (TLK1) was 8%, the “%Inh” value (TLK2) was 1% and the “%Inh” value (TNIK) was 50%. The “%Inh” value (TNK1) was 0% and the “%Inh” value (TNK2) was 17%.
In the case of `CS(=O)(=O)c1cccc(CNc2nc(Nc3ccc4c(c3)CCC(=O)N4)ncc2C(F)(F)F)c1`, the “%Inh” value (STK36) was 0%, the “%Inh” value (STK39) was 0% and the “%Inh” value (SYK) was 75%. For the same compound, the “%Inh” value (SgK110) was 0%, the “%Inh” value (TAK1) was 68% and the “%Inh” value (TAOK1) was 0%. For the same compound, the “%Inh” value (TAOK2) was 21%, the “%Inh” value (TAOK3) was 0% and the “%Inh” value (TBK1) was 89%. The “%Inh” value (TEC) was 0%, the “%Inh” value (TESK1) was 0% and the “%Inh” value (TGFBR1) was 2%. For the same compound, the “%Inh” value (TGFBR2) was 0%, the “%Inh” value (TIE1) was 57% and the “%Inh” value (TIE2) was 30%. For the same compound, the “%Inh” value (TLK1) was 0%, the “%Inh” value (TLK2) was 0% and the “%Inh” value (TNIK) was 90.1%. The “%Inh” value (TNK1) was 73% and the “%Inh” value (TNK2) was 0%.
For `COc1ccc(C2=C(Nc3cccc(O)c3)C(=O)NC2=O)cc1` [SB-390766], the “%Inh” value (STK36) was 100%, the “%Inh” value (STK39) was 34% and the “%Inh” value (SYK) was 0%. The “%Inh” value (SgK110) was 100%, the “%Inh” value (TAK1) was 0% and the “%Inh” value (TAOK1) was 0%. For the same compound, the “%Inh” value (TAOK2) was 1%, the “%Inh” value (TAOK3) was 0% and the “%Inh” value (TBK1) was 0%. For the same compound, the “%Inh” value (TEC) was 14%, the “%Inh” value (TESK1) was 12% and the “%Inh” value (TGFBR1) was 20%. The “%Inh” value (TGFBR2) was 0%, the “%Inh” value (TIE1) was 0% and the “%Inh” value (TIE2) was 0%. The “%Inh” value (TLK1) was 0%, the “%Inh” value (TLK2) was 4% and the “%Inh” value (TNIK) was 0%. For the same compound, the “%Inh” value (TNK1) was 0% and the “%Inh” value (TNK2) was 5%.
In the case of `Cl.Cl.NC(CNC(=O)c1cc(Br)c(-c2ccnc3[nH]ccc23)s1)c1ccccc1` (centres unmarked) [GSK1322949], the “%Inh” value (STK36) was 0%, the “%Inh” value (STK39) was 5% and the “%Inh” value (SYK) was 27%. The “%Inh” value (SgK110) was 0%, the “%Inh” value (TAK1) was 36% and the “%Inh” value (TAOK1) was 66%. For the same compound, the “%Inh” value (TAOK2) was 3%, the “%Inh” value (TAOK3) was 44% and the “%Inh” value (TBK1) was 20%. The “%Inh” value (TEC) was 1%, the “%Inh” value (TESK1) was 37% and the “%Inh” value (TGFBR1) was 10%. The “%Inh” value (TGFBR2) was 32%, the “%Inh” value (TIE1) was 33% and the “%Inh” value (TIE2) was 6%. For the same compound, the “%Inh” value (TLK1) was 31%, the “%Inh” value (TLK2) was 12% and the “%Inh” value (TNIK) was 59%. For the same compound, the “%Inh” value (TNK1) was 14% and the “%Inh” value (TNK2) was 10%.
In the case of `CN(c1ccc(NC(=O)N2CCN(CCCN3CCOCC3)CC2)cc1)c1ccnc(Nc2ccc(CS(C)(=O)=O)cc2)n1.Cl` [GW830899], the “%Inh” value (STK36) was 5%, the “%Inh” value (STK39) was 0% and the “%Inh” value (SYK) was 15%. The “%Inh” value (SgK110) was 0%, the “%Inh” value (TAK1) was 0% and the “%Inh” value (TAOK1) was 0%. For the same compound, the “%Inh” value (TAOK2) was 0%, the “%Inh” value (TAOK3) was 0% and the “%Inh” value (TBK1) was 53%. The “%Inh” value (TEC) was 0%, the “%Inh” value (TESK1) was 9% and the “%Inh” value (TGFBR1) was 6%. For the same compound, the “%Inh” value (TGFBR2) was 59%, the “%Inh” value (TIE1) was 0% and the “%Inh” value (TIE2) was 16%. For the same compound, the “%Inh” value (TLK1) was 2%, the “%Inh” value (TLK2) was 0% and the “%Inh” value (TNIK) was 15%. For the same compound, the “%Inh” value (TNK1) was 41% and the “%Inh” value (TNK2) was 12%.

Reference: PMC5540273 (PLoS ONE, 2017)
